# According to PubChem BioAssay (NCATS):
# A number with no mark means an inactive call. Inconclusive results are not listed. Where a call stands in place of a potency, no number is given. Active and inactive are the calls of the source. Unless noted, the call rests on the fitted dose curve; in most records, active means well fitted curve in the direction sought with a large enough effect; inconclusive means small, poorly fitted or top-dose-only effect, or another doubt; inactive means no such curve, though single readings can be large; an effect the other way counts as inactive or inconclusive. Numbered stars: 1 amine (or outer) side, 2 acyl side, 3 side chain; on linkers, the order of the positions; unused ones are H or OH. Bridge positions count the residues as written; N and C are the ends. Square brackets hold non-standard residues; d marks the D form. Peptide text beside a SMILES is read from it. I, II: the chains in the order shown. Actinocin(9to1) = Cc1c2oc3c(C)ccc(C(=O)[*:1])c3nc-2c(C(=O)[*:2])c(N)c1=O; aThr = C[C@H](O)[C@H](N)C(=O)O; NMeV = CN[C@H](C(=O)O)C(C)C; Sar = CNCC(=O)O
# Tests used:
# [1] = qHTS for Inhibitors of Plasmodium falciparum (CP250) proliferation (AID 504320); further: potency means the concentration at half of the fitted maximal effect
# Procedure, shortened: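 Parasite growth measured as SYBR Green DNA fluorescence (ex 485, em 535 nm) after overnight lysis following 72 h culture at 37 °C, 0.3% parasitemia, 2.5% hematocrit. Values normalized against DMSO and 0.29 uM artemisinin controls, with plate-stack correction.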
# [2] = target: Atrial natriuretic peptide receptor 1 (Homo sapiens) (UniProt P16066); experiment: Natriuretic polypeptide receptor (hNpr1) antagonism - Pilot CMLD screen (AID 1347052; calls by dose curve;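 further: HEK293 cells with hNpr1 stimulated by hNppA peptide at 0.1 nM; cGMP level read as GloSensor luciferase luminescence after agonist stimulation; series mostly up to about 9.2 µM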)
# [3] = target: Cytochrome P450 1A2 (Homo sapiens) (UniProt P05177); experiment: p450-cyp1a2 (AID 410; calls by dose curve)
# Procedure, shortened: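 20nM CYP1A2, 100uM Luciferin-ME (=Km), 100mM KPO4; cpd 10 min RT; +NADPH regen, 60 min RT; stop/detect 20 min; luminescence. Normalized to furafylline 57 uM = full inhibition.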
# [4] = target: Glucocorticoid receptor (Homo sapiens) (UniProt P04150); experiment: GR-GFP Redistribution (AID 450;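 active means compounds whose dose series gives a full or clear partial fitted curve of increased nuclear translocation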; further: potency means the concentration at half of the fitted maximal effect); conditions: U2OS GR-GFP nuclear translocation, laser cytometry, 2 h
# [5] = target: Glucocorticoid receptor (Homo sapiens) (UniProt P04150); experiment: GR-EFC Redistribution (AID 451; calls by dose curve; further: potency means the concentration at half of the fitted maximal effect); conditions: CHO-K1 GR-EFC translocation, beta-gal luminescence, 2 h
# Procedure, shortened: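 CHO-K1 cells stably expressing nuclear-localized β-gal enzyme acceptor and GR fused C-terminally to the enzyme donor fragment; ligand-driven nuclear translocation restores β-gal by complementation. Compounds titrated up to 46 uM final, 2 h at 37 °C; luminescence read.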
# [6] = target: Mitogen-activated protein kinase 10 (Mus musculus) (UniProt Q61831); experiment: JNK3 AlphaScreen Assay (AID 530; active means well fitted curve in either direction with a large enough effect, not every such curve was filed as active;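 further: kinase came from lysate of stimulated human HepG2 cells; signal reports phosphorylation of biotinylated GST-cJun 1-79 at Ser73 with 10 µM ATP; series mostly up to about 57 µM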)
# Procedure, shortened: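 Biotinylated GST-cJun(1-79) served as substrate for JNK3 in HepG2 lysates stimulated with IL-1beta and TNF-alpha. ATP was 10 uM final, pH 7.6. Ser73 phosphorylation was quantified by AlphaScreen (680 nm excitation).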
# [7] = target: Cytochrome P450 3A4 (Homo sapiens) (UniProt P08684); experiment: qHTS Assay for Activators of Cytochrome P450 3A4 (AID 885); further: nearly all actives have a fitted effect of over 65% in size
# Procedure, shortened: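 Using 20nM recombinant human CYP3A4 in potassium phosphate (200mM), substrate Luciferin-PPXE at 25uM, luminescent luciferin detection followed a 60-min RT NADPH reaction; data scaled to 57 uM ketoconazole.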
# [8] = target: DNA dC->dU-editing enzyme APOBEC-3G (Homo sapiens) (UniProt Q9HC16); experiment: qHTS for inhibitors of Vif-A3G interactions: Validation (AID 588379)
# Procedure, shortened: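 Yellow fluorescence (Ex 488, Em 500-530) of Vif-coexpressing HeLa A3G-eYFP cells, scanned by Acumen cytometer, reports blocked A3G degradation. Cells plated at 700/well overnight at 37 deg C before compound addition, then a further overnight compound incubation at 37 deg C.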
# Furin (Homo sapiens) = Furin (Homo sapiens) (UniProt P09958); experiment: Furin counterscreen qHTS for Zika virus inhibitors (AID 1347149);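 further: purified recombinant full-length human furin enzyme at 5 nM; fluorescence gain from furin cutting a BOC-RVRR-AMC peptide substrate over 15 min; top concentration of the series differs between compounds; nearly all actives have a fitted effect of over 70% in size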
# Procedure, shortened: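 Counterscreen measures cleavage of 2 microM BOC-RVRR-AMC, below its ~15 microM Km, by 5 nM full-length human furin at pH 7.0 after a 15-min compound preincubation. Inhibition derives from the 15-min fluorescence increase at 37C.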
# [9] = tested on: Zika virus NS2B-NS3 protease (unlinked); experiment: Optimization of GU AMC qHTS for Zika virus inhibitors: Unlinked NS2B-NS3 protease assay (AID 1347151); further: nearly all actives have a fitted effect of over 80% in size; further: potency means the concentration at half of the fitted maximal effect
# Procedure, shortened: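 Percent inhibition is derived from the 15-min change in AMC fluorescence, normalized against no-inhibitor and no-enzyme controls, then fitted to a 4-parameter Hill curve. Aprotinin was the intraplate control.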
# [10] = tested on: Zika virus NS2B-NS3 protease; experiment: Primary screen GU AMC qHTS for Zika virus inhibitors (AID 1347154); further: nearly all actives have a fitted effect of over 70% in size
# Procedure, shortened: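 Unlinked Zika NS2B hydrophilic domain/NS3 protease domain noncovalent complex (25 nM final) in 10 mM Tris-HCl pH 8.0, 0.01% Tween 20, with AMC peptide substrate. Fluorescence (ex 340, em 450 nm) change over 15 min, room temperature; percent inhibition fitted to 4-parameter Hill equation.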
# [11] = Vero cells viability qHTS for Zika virus inhibitors (AID 1347167)
# Procedure, shortened: (§1)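 To flag cytotoxic protease inhibitors, viability is measured by ATP-dependent luminescence (CellTiter Glo) after cells attached overnight receive compound for 24 to 48 hours in DMEM with 4% FBS.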
# [12] = HepG2 cells viability qHTS for Zika virus inhibitors (AID 1347168)
# Procedure, shortened: as §1
# [13] = Primary qHTS for small molecule stabilizers of the endoplasmic reticulum resident proteome: Secreted ER Calcium Modulated Protein (SERCaMP) assay (AID 1508630)
# Procedure, shortened: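 The SH-SY5Y reporter protocol was run at 3 concentrations up to 38.3 uM (primary) or 11 concentrations (follow-up): 16 h compound, 100 nM thapsigargin for 4 h, then extracellular luciferase luminescence.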
# [14] = target: Cytochrome P450 2D6 (Homo sapiens) (UniProt P10635); experiment: Cytochrome P450 family 2 subfamily D member 6 (CYP2D6) small molecule antagonists: luciferase biochemical (cell-free) qHTS assay (AID 1645840; active means well fitted curve in the direction sought with a large enough effect in the repeat runs; an effect the other way counts as inactive or inconclusive; further: series mostly up to about 57 µM; nearly all actives have a fitted effect of over 55% in size)
# Procedure, shortened: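 P450-Glo CYP2D6 system: proluciferin substrate converted by enzyme to luciferin, read by luminescence proportional to activity. Enzyme-substrate mix with compound 10 min at room temperature, then NADPH regeneration 1 h before detection reagent.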
# [15] = target: N-terminal Xaa-Pro-Lys N-methyltransferase 1 (Homo sapiens) (UniProt Q9BV86); experiment: qHTS Assay for Inhibitors of N-terminal methyltransferase 1 (NTMT1): LOPAC validation of the NTMT1 SAHH-coupled ThioGlo3 Assay (AID 1347143);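 further: SAH from peptide methylation measured as thiol fluorescence via SAHH coupling and ThioGlo3; potency means the concentration at half of the fitted maximal effect; nearly all actives have a fitted effect of over 70% in size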
# Procedure, shortened: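 In this qHTS pilot against the LOPAC set, 125nM NTMT1 met compounds tested at multiple concentrations, and fluorescence was normalized to background.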
# [16] = Tertiary RLuc qRT-PCR qHTS assay for Zika virus inhibitors (AID 1347169); further: potency means the concentration at half of the fitted maximal effect; nearly all actives have a fitted effect of over 55% in size
# Procedure, shortened: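 Orthogonal cell-based infection assay using recombinant ZIKV-RLuc (Cambodian) in Vero cells; compound added prior to virus at MOI 1-2. Incubation lasts 48-72 hrs at 37 degrees C before live-cell Renilla substrate is added and luminescence measured.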
# Furin (Homo sapiens), sequence (P09958 whole entry, looked up): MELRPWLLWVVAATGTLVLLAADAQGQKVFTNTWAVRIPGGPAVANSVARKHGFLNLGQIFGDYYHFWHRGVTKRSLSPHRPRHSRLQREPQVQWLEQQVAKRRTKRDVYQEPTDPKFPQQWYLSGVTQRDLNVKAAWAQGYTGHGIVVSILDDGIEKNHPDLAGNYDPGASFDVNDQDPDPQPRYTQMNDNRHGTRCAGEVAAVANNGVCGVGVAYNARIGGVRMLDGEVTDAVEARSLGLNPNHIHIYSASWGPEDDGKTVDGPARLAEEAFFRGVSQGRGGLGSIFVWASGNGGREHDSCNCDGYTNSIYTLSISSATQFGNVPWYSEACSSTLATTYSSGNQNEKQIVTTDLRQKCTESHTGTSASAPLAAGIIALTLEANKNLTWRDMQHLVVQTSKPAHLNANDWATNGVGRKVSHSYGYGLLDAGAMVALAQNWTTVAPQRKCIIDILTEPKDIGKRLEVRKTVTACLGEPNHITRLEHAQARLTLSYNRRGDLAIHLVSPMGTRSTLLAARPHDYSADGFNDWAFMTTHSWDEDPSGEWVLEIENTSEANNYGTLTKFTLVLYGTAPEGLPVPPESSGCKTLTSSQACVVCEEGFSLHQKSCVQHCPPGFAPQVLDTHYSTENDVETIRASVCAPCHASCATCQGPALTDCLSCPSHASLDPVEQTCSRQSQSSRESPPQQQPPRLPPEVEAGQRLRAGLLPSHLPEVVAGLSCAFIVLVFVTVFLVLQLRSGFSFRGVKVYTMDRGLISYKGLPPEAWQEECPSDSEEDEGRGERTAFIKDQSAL
# Atrial natriuretic peptide receptor 1 (Homo sapiens), sequence (P16066 whole entry, looked up): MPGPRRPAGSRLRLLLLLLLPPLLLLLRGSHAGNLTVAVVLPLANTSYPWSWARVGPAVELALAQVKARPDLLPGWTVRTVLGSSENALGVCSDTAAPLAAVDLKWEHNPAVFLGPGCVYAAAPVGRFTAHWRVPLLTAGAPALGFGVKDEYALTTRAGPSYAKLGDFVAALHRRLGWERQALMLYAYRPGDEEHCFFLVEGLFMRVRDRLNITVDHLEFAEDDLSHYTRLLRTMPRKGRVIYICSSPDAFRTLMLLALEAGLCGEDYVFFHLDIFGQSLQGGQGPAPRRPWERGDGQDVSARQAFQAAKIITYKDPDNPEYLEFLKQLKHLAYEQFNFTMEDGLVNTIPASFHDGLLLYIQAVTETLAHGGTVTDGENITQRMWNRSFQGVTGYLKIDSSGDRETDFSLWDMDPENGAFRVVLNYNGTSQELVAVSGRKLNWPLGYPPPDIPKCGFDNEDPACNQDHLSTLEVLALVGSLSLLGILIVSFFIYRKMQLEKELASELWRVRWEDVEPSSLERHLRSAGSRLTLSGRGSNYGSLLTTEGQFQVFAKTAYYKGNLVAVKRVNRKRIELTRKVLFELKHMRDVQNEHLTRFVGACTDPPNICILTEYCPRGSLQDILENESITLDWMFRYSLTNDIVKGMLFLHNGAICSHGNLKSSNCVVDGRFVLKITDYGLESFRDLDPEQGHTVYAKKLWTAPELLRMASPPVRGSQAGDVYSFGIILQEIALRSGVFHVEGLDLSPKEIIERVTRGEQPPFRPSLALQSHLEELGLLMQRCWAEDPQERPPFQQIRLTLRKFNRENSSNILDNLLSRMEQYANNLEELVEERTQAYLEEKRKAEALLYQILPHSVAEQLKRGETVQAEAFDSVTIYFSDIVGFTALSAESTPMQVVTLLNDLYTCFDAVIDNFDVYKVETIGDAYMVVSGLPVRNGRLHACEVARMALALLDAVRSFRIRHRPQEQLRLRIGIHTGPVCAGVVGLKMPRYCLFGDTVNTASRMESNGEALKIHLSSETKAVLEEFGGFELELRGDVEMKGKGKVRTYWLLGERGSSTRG
# Glucocorticoid receptor (Homo sapiens), sequence (P04150 whole entry, looked up, the tested form may be a part): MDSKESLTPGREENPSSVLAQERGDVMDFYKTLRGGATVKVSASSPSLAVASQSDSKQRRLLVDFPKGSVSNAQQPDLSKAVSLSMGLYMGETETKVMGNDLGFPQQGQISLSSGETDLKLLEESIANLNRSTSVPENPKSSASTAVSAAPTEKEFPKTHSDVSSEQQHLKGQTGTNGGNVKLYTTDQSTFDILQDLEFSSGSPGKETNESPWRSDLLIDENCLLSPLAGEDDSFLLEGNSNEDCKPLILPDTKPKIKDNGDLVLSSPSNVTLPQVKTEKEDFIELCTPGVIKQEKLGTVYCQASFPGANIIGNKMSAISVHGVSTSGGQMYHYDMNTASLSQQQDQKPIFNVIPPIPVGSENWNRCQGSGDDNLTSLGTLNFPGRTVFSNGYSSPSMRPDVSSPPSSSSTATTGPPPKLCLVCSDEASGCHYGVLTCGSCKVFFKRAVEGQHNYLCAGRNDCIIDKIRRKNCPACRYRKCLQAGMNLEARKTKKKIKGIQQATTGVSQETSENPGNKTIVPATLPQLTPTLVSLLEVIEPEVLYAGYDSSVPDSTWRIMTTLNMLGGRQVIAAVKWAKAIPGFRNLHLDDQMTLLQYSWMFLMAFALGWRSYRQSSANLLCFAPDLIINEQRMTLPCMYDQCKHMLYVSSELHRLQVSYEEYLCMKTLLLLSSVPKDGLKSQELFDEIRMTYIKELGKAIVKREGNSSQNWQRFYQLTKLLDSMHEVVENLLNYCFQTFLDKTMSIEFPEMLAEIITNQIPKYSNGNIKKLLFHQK
# N-terminal Xaa-Pro-Lys N-methyltransferase 1 (Homo sapiens), sequence (Q9BV86 whole entry, looked up): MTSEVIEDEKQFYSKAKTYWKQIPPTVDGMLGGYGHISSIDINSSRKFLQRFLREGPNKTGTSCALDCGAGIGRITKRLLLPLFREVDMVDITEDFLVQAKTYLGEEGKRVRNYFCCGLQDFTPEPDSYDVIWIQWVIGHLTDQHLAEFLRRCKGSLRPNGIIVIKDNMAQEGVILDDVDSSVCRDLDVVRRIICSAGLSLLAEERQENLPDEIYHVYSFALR
# Cytochrome P450 2D6 (Homo sapiens), sequence (P10635 whole entry, looked up): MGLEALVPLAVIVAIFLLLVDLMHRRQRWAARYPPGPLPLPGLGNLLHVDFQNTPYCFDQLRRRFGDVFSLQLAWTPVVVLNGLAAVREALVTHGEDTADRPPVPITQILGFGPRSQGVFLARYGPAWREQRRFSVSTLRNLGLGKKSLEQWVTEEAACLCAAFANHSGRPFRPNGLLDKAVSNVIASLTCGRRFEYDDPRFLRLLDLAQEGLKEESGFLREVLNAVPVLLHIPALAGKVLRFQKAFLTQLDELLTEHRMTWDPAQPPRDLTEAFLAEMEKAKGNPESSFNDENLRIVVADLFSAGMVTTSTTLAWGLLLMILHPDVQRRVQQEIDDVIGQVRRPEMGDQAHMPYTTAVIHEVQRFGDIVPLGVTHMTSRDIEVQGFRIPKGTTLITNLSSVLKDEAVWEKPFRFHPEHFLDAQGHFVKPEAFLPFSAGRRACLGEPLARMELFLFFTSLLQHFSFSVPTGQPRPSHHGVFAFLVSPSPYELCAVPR
# Cytochrome P450 3A4 (Homo sapiens), sequence (P08684 whole entry, looked up): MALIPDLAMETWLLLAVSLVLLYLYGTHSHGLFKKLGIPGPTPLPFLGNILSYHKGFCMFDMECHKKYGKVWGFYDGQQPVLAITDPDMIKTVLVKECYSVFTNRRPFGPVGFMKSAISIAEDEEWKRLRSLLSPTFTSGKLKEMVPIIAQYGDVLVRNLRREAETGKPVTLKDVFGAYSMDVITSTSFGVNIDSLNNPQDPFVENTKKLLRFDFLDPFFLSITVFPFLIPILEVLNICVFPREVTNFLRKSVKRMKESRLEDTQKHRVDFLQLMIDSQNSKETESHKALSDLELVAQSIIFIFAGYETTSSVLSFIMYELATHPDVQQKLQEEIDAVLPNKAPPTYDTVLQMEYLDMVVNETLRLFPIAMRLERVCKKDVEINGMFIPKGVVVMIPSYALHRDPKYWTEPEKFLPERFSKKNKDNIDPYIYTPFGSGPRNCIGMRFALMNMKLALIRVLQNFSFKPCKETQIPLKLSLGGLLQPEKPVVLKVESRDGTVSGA
# Cytochrome P450 1A2 (Homo sapiens), sequence (P05177 whole entry, looked up): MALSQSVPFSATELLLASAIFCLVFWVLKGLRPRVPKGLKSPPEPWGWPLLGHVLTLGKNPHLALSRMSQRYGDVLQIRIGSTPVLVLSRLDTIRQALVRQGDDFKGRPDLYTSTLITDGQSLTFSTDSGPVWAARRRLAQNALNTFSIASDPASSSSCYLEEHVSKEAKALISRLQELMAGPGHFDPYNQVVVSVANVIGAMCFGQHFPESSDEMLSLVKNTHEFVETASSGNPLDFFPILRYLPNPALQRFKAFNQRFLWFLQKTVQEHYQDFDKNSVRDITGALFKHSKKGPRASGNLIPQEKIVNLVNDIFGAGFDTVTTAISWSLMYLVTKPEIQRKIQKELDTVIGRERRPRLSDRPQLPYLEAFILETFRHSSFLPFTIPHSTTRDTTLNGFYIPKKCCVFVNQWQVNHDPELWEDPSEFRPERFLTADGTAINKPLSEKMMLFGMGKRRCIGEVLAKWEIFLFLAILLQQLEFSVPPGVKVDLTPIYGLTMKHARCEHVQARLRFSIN
# DNA dC->dU-editing enzyme APOBEC-3G (Homo sapiens), sequence (Q9HC16 whole entry, looked up): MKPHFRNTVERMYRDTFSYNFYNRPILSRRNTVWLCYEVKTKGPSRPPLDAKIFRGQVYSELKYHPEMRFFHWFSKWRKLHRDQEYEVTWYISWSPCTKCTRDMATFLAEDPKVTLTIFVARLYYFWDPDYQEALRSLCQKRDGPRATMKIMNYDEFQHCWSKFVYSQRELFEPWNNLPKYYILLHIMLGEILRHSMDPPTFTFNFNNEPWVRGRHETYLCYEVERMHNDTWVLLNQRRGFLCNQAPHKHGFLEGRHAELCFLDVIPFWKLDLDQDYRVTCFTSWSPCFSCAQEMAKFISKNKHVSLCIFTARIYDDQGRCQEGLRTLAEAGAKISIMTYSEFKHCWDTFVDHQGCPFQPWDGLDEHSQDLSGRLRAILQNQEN
compound,measurement,setting,value
COc1cc2c(cc1OC)[C@@H]1O[C@](c3ccsc3)(C2)Oc2c1c(=O)oc1ccc(F)cc21,Potency,[1],inactive
same,Potency,[2],inactive
COc1ccc2c(c1)CO[C@H]([C@H](O)CO)[C@H]2C=CC#Cc1ccc(C(C)(C)C)cc1,Potency,[1],inactive
same,Potency,[2],inactive
"Cc1c2oc3c(C)ccc(C(=O)N[C@@H]4C(=O)N[C@@H](C(C)C)C(=O)N5CCC[C@@H]5C(=O)N(C)CC(=O)N(C)[C@@H](C(C)C)C(=O)O[C@H]4C)c3nc-2c(C(=O)N[C@@H]2C(=O)N[C@@H](C(C)C)C(=O)N3CCC[C@@H]3C(=O)N(C)CC(=O)N(C)[C@@H](C(C)C)C(=O)O[C@H]2C)c(N)c1=O (I: [aThr]V[dP][Sar][NMeV] / II: [aThr]V[dP][Sar][NMeV]; ester I:1-I:C, II:1-II:C; linker I:N-II:N via Actinocin(9to1))",Potency,[3],inactive
same,Potency,[4],> 46 µM
same,Potency,[5],> 46 µM
same,Potency,[6],inactive
same,Potency,[7],inactive
same,Potency,[8],inactive
same,Potency,Furin (Homo sapiens),inactive
same,Potency,[9],27.1 µM (active)
same,Potency,[10],inactive
same,Potency,[11],inactive
same,Potency,[12],inactive
same,Potency,[13],inactive
same,Potency,[14],inactive
C#CCN1C(=O)[C@]2(O[C@H](COc3ccccc3)CC3=C2CCC3)c2ccccc21,Potency,[1],inactive
same,Potency,[2],inactive
Cc1cc2c(c(=O)n1Cc1ccccc1)[C@H]1O[C@](c3ccsc3)(Cc3ccccc31)O2,Potency,[1],inactive
same,Potency,[2],inactive
CCOC(=O)CN1C(=O)[C@]2(O[C@H](COc3ccccc3)CC3=C2CCC3)c2ccccc21,Potency,[1],inactive
same,Potency,[2],inactive
C=COC[C@H]1CN2[C@H](c3ccc(Br)cc3)[C@H](C)CC[C@H]2C(=O)O1,Potency,[1],1.9 µM (active)
same,Potency,[2],inactive
CSc1nc(N)c2ncn([C@@H]3O[C@H](COP(=O)(O)OP(=O)(O)OP(=O)(O)O)C(O)[C@H]3O)c2n1 (stereo partly specified),Potency,[15],50.1 µM (active)
CC1(C)O[C@@H](C(O)(c2ccccc2)c2ccccc2)[C@H](C(O)(c2ccccc2)c2ccccc2)O1,Potency,[1],inactive
same,Potency,[2],inactive
C#CCN1C(=O)[C@]2(OC[C@@H]3Cc4ccccc4[C@@H]3C=C2C)c2ccccc21,Potency,[1],inactive
same,Potency,[2],inactive
O=C1OC2(c3ccccc31)c1ccc3cc(O)ccc3c1Oc1c2ccc2cc(O)ccc12,Potency,Furin (Homo sapiens),inactive
C[C@H]1O[C@@H](O[C@H]2[C@@H](O)C[C@H](O[C@H]3[C@@H](O)C[C@H](O[C@H]4CC[C@]5(C)C6C[C@@H](O)[C@]7(C)[C@@H](C8=CC(=O)OC8)CC[C@]7(O)C6CC[C@@H]5C4)O[C@@H]3C)O[C@@H]2C)C[C@H](O)[C@@H]1O (stereo partly specified),Potency,Furin (Homo sapiens),inactive
same,Potency,[9],inactive
same,Potency,[10],inactive
same,Potency,[11],inactive
same,Potency,[16],0.294 µM (active)
